As a reminder, the inhibition is the change of the read-out against control, counted positive when it falls.

The source of these data is PubChem BioAssay.

Where “and” joins values, the source holds several entries; their conditions need not be identical. Equal values may be shown once. Values without a mark were called inactive. How the calls were made is not given here.

For the assay, the target named is Pantothenate synthetase (Mycobacterium tuberculosis (strain ATCC 25618 / H37Rv)) (UniProt P9WIL5). In words: Coupled enzyme confirmation of inhibitors against recombinant Mtb PanC (AID 375).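 Further: 0% = full reaction with vehicle and 100% = no enzyme background.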 The following applies: coupled enzyme assay; at 10 µM, stronger effect = higher value.
Chain of Pantothenate synthetase (Mycobacterium tuberculosis (strain ATCC 25618 / H37Rv)) (P9WIL5 whole entry, looked up): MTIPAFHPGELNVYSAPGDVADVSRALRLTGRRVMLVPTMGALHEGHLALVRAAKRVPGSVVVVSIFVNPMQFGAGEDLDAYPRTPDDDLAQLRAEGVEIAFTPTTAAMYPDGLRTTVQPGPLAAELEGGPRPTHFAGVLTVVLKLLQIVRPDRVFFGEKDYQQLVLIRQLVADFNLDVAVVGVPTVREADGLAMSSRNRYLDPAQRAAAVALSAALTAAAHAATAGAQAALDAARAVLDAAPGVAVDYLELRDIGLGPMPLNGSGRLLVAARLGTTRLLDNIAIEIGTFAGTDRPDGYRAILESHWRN
Turning to `COCCCN(C(C)=O)c1nc(-c2ccccc2)cs1`, the inhibition was 0%.
Then `CC(=O)c1c(OC(=O)c2ccco2)c2ccccc2n1C`, with 0%.
Then `Cc1ccc(NC(=O)c2cc(-c3ccc(C)o3)nc3ccccc23)nc1`, with 0%.
Turning to `Cc1ccc(NC(=O)CSc2nnc(Cc3cccn3C)n2-c2ccc(F)cc2)cc1`, the inhibition is 6%.
Next, `COc1ccc(NC(=O)CCS(=O)(=O)c2ccc(OC)cc2)cc1`: 0%; `O=C1CC(=O)N(Cc2cccs2)C(=O)N1`: 0%.
Then `COC(=O)c1[nH]c2ccc(C)cc2c1NC(=O)CN1CCC(C)CC1`, with 0%; and `CN(Cc1cnn(C)c1)C(=O)c1cc2ccccc2oc1=O`, with 3%.
Next, `Cc1occc1-c1nnc(SCC(=O)N2CCc3ccccc32)o1`: 0%.
Consider `CCN1CCN(C(CNC(=O)c2ccc3c(c2)OCO3)c2cccnc2)CC1` (centres undefined), for which the inhibition is 0%.
Next, `NCCCCCc1nnc(SC/C=C/c2ccccc2)o1`: 0%; `COc1ccc(S(=O)(=O)NC(C)C(=O)Nc2cccc(C(C)=O)c2)cc1` (centres undefined): 0%.
Then `O=C(c1ccccc1-c1ccccc1)N1CCN(c2ccccn2)CC1`, with 0%; and `CCOc1ccccc1N(CC(=O)N1CCOCC1)S(=O)(=O)c1ccccc1`, with 0%.
Next, `Clc1ccc2c(c1)[C@H]1OCC[C@H]1[C@@H](c1ccco1)N2`: 3%; `CC(C)Cn1c(-c2ccc(F)cc2)n[nH]c1=S`: 0%; `COc1ccc(CCn2c(NCCCN3CCOCC3)nc3c2c(=O)[nH]c(=O)n3C)cc1`: 0%.
For `COC(=O)c1cccc(NC(=O)C2COc3ccccc3O2)c1C` (centres undefined), the inhibition was 0%.
Next, `Cc1ccc2c(CNCc3ccco3)cc(=O)oc2c1`: 0%.
Next, `CC(=O)N1CCC(N(C(=O)Nc2ccc(C)c(C)c2)C2CCCC2)CC1`: 0%; `Cc1c(C(=O)NCc2cccnc2)sc2ncn(CC(=O)N3CCCCC3C)c(=O)c12` (centres undefined): 0%.
Next, `CC1=C(C(=O)NCc2ccccc2)C(c2ccccc2OCC(N)=O)NC(=O)N1` (centres undefined): 0%; `O=C(O)c1cc2c([nH]c1=O)CCCC2`: 8%; `COc1ccc(Cl)cc1Nc1nc(C)cc(=O)[nH]1`: 3%.
Regarding `C=CCn1c(=O)[nH]c2cc(C(=O)N3CCN(c4ccc(C(C)=O)cc4)CC3)ccc2c1=O`, the inhibition was 1%.
Take `CCn1c(=O)cc(OCC(=O)Nc2cc(C)ccn2)c2ccccc21`: the inhibition is 0%.
Next, `CN(CCO)CC(O)Cn1cnc2c1c(=O)n(C)c(=O)n2C` (centres undefined) (tested in a mixture with another compound): 0%.
Then `CN(C)C(=O)Oc1cccc([N+](C)(C)C)c1`, with 9% and 0%; and `CCS(=O)(=O)NCCc1cc2c(OC)ccc(OC)c2[nH]c1=O`, with 3%; and `COc1ccccc1C1c2c(oc3ccc(Cl)cc3c2=O)C(=O)N1c1cc(C)on1` (centres undefined), with 0%.
Then `Cc1c(NC(=O)c2ccc(=O)oc2)c(=O)n(-c2ccccc2)n1C`, with 6%.
As to `CCC(=O)Nc1ccc2nc(SCC(=O)N3CCCC3)sc2c1`, the inhibition was 0%.
Then `CCCCN(CC)CCNC(=O)c1cc2c(C)nc3ccccc3c2o1`, with 10%; and `Cn1c(-c2ccc(C(C)(C)C)cc2)n[nH]c1=S`, with 0%; and `CC(=O)c1ccc(-n2nnnc2SCC(=O)N2CCc3ccccc3C2)cc1`, with 0%.
For `O=C(NCc1ccco1)c1c2c(nc3ccccc13)CCC2`, the inhibition was 0%.
Consider `Cc1n[nH]c(C)c1N1C(=O)c2cccc3cc(Br)cc(c23)C1=O`, for which the inhibition is 6%.
Next, `O=c1oc2c3c4c(cc2s1)CCCN4CCC3`: 0%.
For `Cc1nn(C)cc1C1C2=C(CC(C)(C)CC2=O)OC2=C1C(=O)CC(C)(C)C2`, the inhibition was 0%.
